Data on 34 molecules can be found in ChEMBL document CHEMBL3433997, “St. Jude Leishmania screening dataset” (2016).

Broadly, the inhibition is the change of the read-out against control, counted positive when it falls.

The structures appear in SMILES notation.

Holding throughout (format): functional
The target of assay [1] is Solute carrier family 2, facilitated glucose transporter member 1 (Homo sapiens) (UniProt P11166). Kind of assay: ST_JUDE_LEISH: Cytotoxicity at 2uM final concentration against transgenic Leishmania Mexicana promastigotes LmGLUT1 that are glucose transport deficient and complemented with the human glucose transporter GLUT1. Activity is measured by DNA content using SYBR green in vitro.
Sequence of Solute carrier family 2, facilitated glucose transporter member 1 (Homo sapiens) (P11166 whole entry): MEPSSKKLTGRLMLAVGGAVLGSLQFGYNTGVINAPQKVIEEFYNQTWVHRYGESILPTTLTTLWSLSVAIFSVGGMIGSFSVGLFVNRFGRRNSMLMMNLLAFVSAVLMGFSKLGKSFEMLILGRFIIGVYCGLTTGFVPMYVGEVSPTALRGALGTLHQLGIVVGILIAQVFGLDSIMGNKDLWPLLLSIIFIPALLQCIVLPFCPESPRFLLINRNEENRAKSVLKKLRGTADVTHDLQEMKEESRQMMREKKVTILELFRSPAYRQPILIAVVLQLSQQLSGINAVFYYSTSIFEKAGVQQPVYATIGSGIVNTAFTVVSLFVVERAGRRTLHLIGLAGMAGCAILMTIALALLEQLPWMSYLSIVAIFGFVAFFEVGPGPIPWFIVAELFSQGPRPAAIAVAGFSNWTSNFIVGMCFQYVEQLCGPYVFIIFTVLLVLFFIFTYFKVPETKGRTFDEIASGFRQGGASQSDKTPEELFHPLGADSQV

For assay [2], the target named is Hexose transporter 1 (Plasmodium falciparum) (UniProt O97467). The assay can be described thus: ST_JUDE_LEISH: Cytotoxicity at 2uM final concentration against transgenic Leishmania Mexicana promastigotes LmPfHT that are glucose transport deficient and complemented with the Plasmodium falciparum hexose transporter. Activity is measured by DNA content using SYBR green in vitro.

Assay [3] deals with Glucose transporter (Leishmania mexicana) (UniProt O61059). The assay can be described thus: ST_JUDE_LEISH: Cytotoxicity at 2uM final concentration against transgenic Leishmania Mexicana promastigotes LmGT2 that are glucose transport deficient and complemented with the L. Mexicana glucose transporter 2. Activity is measured by DNA content using SYBR green in vitro.

For `NC(=O)c1sc(-n2cnc3ccc(OCC4CCNCC4)cc32)cc1OCc1ccccc1C(F)(F)F`, the inhibition was 0.4% in assay [1], -0.16% in assay [2] and 0.31% in assay [3].

As for `CCN(CC)CCCNc1nccc(N2CCc3ncnc(Nc4ccc(OCc5cccc(F)c5)c(Cl)c4)c3C2)n1`, the inhibition is 7.17% in assay [1], 9.1% in assay [2] and 7.87% in assay [3].

Regarding `CN(C)S(=O)(=O)n1ncc2c3c(N)nc(N)nc3ccc21`, the values for the inhibition in assay [1], in assay [2] and in assay [3] were 0.68%, 1.22% and 0.96%, respectively.

Consider `CN(C)c1ccc(CN2CCCCC(NC(=O)c3cc(-c4ccccc4Cl)cs3)C2)cc1` (configuration not stated), for which the figures for the inhibition in assay [1], in assay [2] and in assay [3] were 2.84%, 2.86% and 4.6%, respectively.

Consider `CN(C)Cc1cccc(-c2cnc(N)c(-c3nc4cc(S(C)(=O)=O)ccc4[nH]3)c2)c1`, for which the values for the inhibition in assay [1], in assay [2] and in assay [3] were 2.57%, 5.29% and 3.97%, respectively.

Regarding `CC(=O)N1N=C(c2ccc(F)cc2)Sc2c1nc(-c1ccccc1)n2C(C)=O`, the inhibition in assay [1] stood at 8.6%; in assay [2] it was 7.94%; in assay [3], 8.7%.

Take `COc1ccc(Cc2cnc3nc(N)nc(N)c3c2C)cc1`: the inhibition was 39.5% in assay [1], 49.3% in assay [2] and 41.3% in assay [3].

Turning to `COc1cc2nc(NCCN3CCOCC3)n3nc(-c4ccccc4)nc3c2cc1OC`, the values for the inhibition in assay [1], in assay [2] and in assay [3] were 8.12%, 6.56% and 5.62%, respectively.

Consider `O=C(CN1C(=O)CC1S(=O)(=O)Cc1ccco1)NCCCCCCc1ccc(F)cc1` (configuration not stated), for which the figures for the inhibition in assay [1], in assay [2] and in assay [3] were -0.99%, 1.25% and 0.24%, respectively.

`CN1CCN(CCCN(Cc2cccc(-c3cccc(CNCCc4ccccc4)c3)c2)C(=O)Nc2ccccc2)CC1`: the inhibition was found to be 8.85% in assay [1], 9.55% in assay [2] and 7.52% in assay [3].

As to `N#Cc1cccc(NC(=O)Nc2ccc3c(c2)CCN(C2CCC2)CC3)c1`, the values for the inhibition in assay [1], in assay [2] and in assay [3] were 5.45%, 4.43% and 4.94%, respectively.

Consider `O=C(/C=C/c1ccc(Cl)c(Cl)c1)N1CCC(CCN2CCC(c3c[nH]c4ccccc34)CC2)CC1`, for which the inhibition was -0.41% in assay [1], 0.94% in assay [2] and 0.41% in assay [3].

In the case of `NS(=O)(=O)c1cncc(-c2ccc3nccc(-c4cn[nH]c4)c3n2)c1`, the inhibition came out at 6.71% in assay [1], 7.77% in assay [2] and 6.63% in assay [3].

As to `COc1cccc(-c2cnc(N)c(-c3nc4cc(Cl)c(F)cc4[nH]3)c2)c1`, the inhibition in assay [1] was found to be 15.6%; in assay [2] it was 14.7%; in assay [3], 8.86%.

As for `COc1ccc(C(C(=O)NC2CCN(C[C@H](O)c3ccnc4ccc(OC)cc34)CC2)N2CCN(c3ccc(F)cc3)CC2)cc1` (some centres not stated), the figures for the inhibition in assay [1], in assay [2] and in assay [3] were 1.52%, 1.23% and 1.93%, respectively.

Consider `CC(Cc1ccc(OCCN2CCN(c3ccc(Cl)cc3)CC2)cc1)NCC(O)c1cccc(C(F)(F)F)c1` (configuration not stated), for which the inhibition was -2.36% in assay [1], -1.57% in assay [2] and 0.07% in assay [3].

For the molecule `CC(C)(C)NC(=O)COC(=O)c1c2c(nc3ccccc13)C(=Cc1ccc3c(c1)OCO3)CCC2`, the inhibition in assay [1] is 1.65%; in assay [2] it was 1.17%; in assay [3], 0.48%.

`c1ccc(CCNc2nc(NCC(c3ccccc3)c3ccccc3)c3nc[nH]c3n2)cc1`: the results for the inhibition in assay [1], in assay [2] and in assay [3] were 4.2%, 3.7% and 1.17%, respectively.

Turning to `CC(C)Cc1nc(N)nc(N)c1-c1ccc(Cl)cc1`, the inhibition turned out to be 6.51% in assay [1], 5.64% in assay [2] and 5.17% in assay [3].

For `Cn1ncc2c3c(CCN4CCC(NCc5cc6c(cn5)OCC6)CC4)c(Cl)cnc3ccc21`, the figures for the inhibition in assay [1], in assay [2] and in assay [3] were 0.52%, 0.99% and 0.05%, respectively.

As to `Cc1ccc(CCC(C)NCC(O)c2cccc(C(F)(F)F)c2)cc1` (configuration not stated), the values for the inhibition in assay [1], in assay [2] and in assay [3] were -0.37%, 0.53% and 0.17%, respectively.

In the case of `Fc1cccc(C=NNc2ccnc3cc(Cl)ccc23)c1`, the inhibition came to 3.49% in assay [1], 4.64% in assay [2] and 0.64% in assay [3].

Take `Cc1cc(Nc2ccc(O)cc2)nc2cc(O)ccc12`: the values for the inhibition in assay [1], in assay [2] and in assay [3] were 3.16%, 1.93% and 3.51%, respectively.

For the molecule `Clc1ccc(-c2cc3c(NCc4ccncc4)nccc3s2)cc1`, the figures for the inhibition in assay [1], in assay [2] and in assay [3] were 6.24%, 4.38% and 2.2%, respectively.

Turning to `CCCC(C)Nc1nc(C)cc(NCCC(=O)Nc2ccc(OC)cc2)n1` (configuration not stated), the inhibition in assay [1] was 1.95%; in assay [2], 0.08%; in assay [3], -0.58%.

As for `O=C(Nc1ccc(Cl)cc1)c1cc(Cl)cc2nc(C(F)(F)F)[nH]c12`, the inhibition came out at 9.28% in assay [1], 15% in assay [2] and 9.44% in assay [3].

For `Cn1cncc1CCN(Cc1ccc(-c2ccc(C(F)(F)F)cc2)cc1)C(=O)Cn1c(SCc2cccc(F)c2F)cc(=O)c2ccccc21`, the inhibition in assay [1] worked out at 4.77%; in assay [2], 1.65%; in assay [3] it was 2.14%.

As to `CCCCCc1ccc(NC(=O)Nc2ccc(Cn3ncc(N4CCCNCC4)c(Cl)c3=O)cc2)cc1`, the inhibition in assay [1] is -1.1%; in assay [2] it was -1.27%; in assay [3], 0.47%.

Take `CCOC(=O)c1cn(CC)c2cc(N(C)CCc3ccc(OC)c(OC)c3)c(F)cc2c1=O`: the results for the inhibition in assay [1], in assay [2] and in assay [3] were 2.15%, 1.21% and 1.68%, respectively.

For `CN(C)CCNCc1ccc(-c2ccc(-c3nc4ccccc4[nH]3)s2)cc1`, the results for the inhibition in assay [1], in assay [2] and in assay [3] were 13.7%, 14.5% and 12.8%, respectively.

On to `CCN1C(=O)C(CC(=O)Nc2cccc(Cl)c2)N(Cc2ccc(OC)c(OC)c2)C1=S` (configuration not stated), for which the inhibition in assay [1] stood at 0.59%; in assay [2], 4.35%; in assay [3] it was 0.57%.

Take `CC1(C)NC(N)=NC(=N)N1OCC1CCCCC1`: the results for the inhibition in assay [1], in assay [2] and in assay [3] were -0.1%, 1.24% and 0.75%, respectively.

`COc1ccccc1CNC(=O)c1cc(Br)cc(N2CCN(c3ccncc3)CC2)c1`: the inhibition in assay [1] was determined as 1.71%; in assay [2], 2.47%; in assay [3] it was 0.83%.

On to `COc1ccc2nccc([C@@H](O)CN3CCC(NCc4cc5cccnc5[nH]4)CC3)c2n1`, for which the inhibition in assay [1] amounted to 15.5%; in assay [2], 14.9%; in assay [3], 3.26%.
